Screening results deposited in PubChem by University of Kansas High Throughput Screening Laboratory.
This excerpt belongs to a sample that is enriched for hits.
Pf apPOL block: Pf-apPOL DNA polymerase inhibition | Recombinant Pf-apPOL, molecular beacon fluorescence, 1.5 h | AID 1794808 | actives 0.25% (n = 210,000) | inhibition, % at 10 µM
mHTT-CaM PPI inh: disrupts binding of mutant huntingtin to calmodulin. P42858. AlphaScreen His-mHTT/GST-CaM binding, luminescence. inhibition, % at 15 µM. actives 3.6% (n = 190,000). AID 1671202
Numbers stand for hits; i = inactive; nt = no result given; + = active, no number; ! = a repeat was not active. Rule as the data show it: active = inhibition above about 50%; inactive = the rest.

SMILES	Pf apPOL block	mHTT-CaM PPI inh
Cc1ccc(C(=O)N2CCN(c3cccc(Cl)c3)CC2)cc1	i	i
COc1ccc(N2C(=O)CSC23CCCCC3)cc1	i	i
CCSC1=NSC2=NC(=O)/C(=C\c3ccc4c(c3)OCO4)C(=N)N12	i	i
CN1CCC2(CC1)Oc1ccc(Cl)cc1C1CC(c3ccc(Cl)cc3)=NN12 (stereo not drawn)	nt	i
O=C1C=CC(=NS(=O)(=O)c2cccc(C(=O)O)c2)C=C1	59	58
COCCn1cc2c3c(cccc31)CN(C(=O)c1cccc(C(F)(F)F)c1)CC2	i	69.6
c1ccc(C2CCC(NCc3ccc4c(c3)OCO4)CC2)cc1 (stereo not drawn)	i	i
CCN(CC)CC(O)Cn1c(C)c(C)c2ccccc21 (stereo not drawn)	i	i
Nc1nnnn1/N=C/c1cc(Br)ccc1O	nt	+
Cn1cc(-c2nc(C(=O)NCc3ccc(F)c(Cl)c3)cs2)c2cccnc21	i	100
Cn1cnc2cc(NCc3nc4ccccc4n3Cc3ccccc3)ccc21	i	87.9!
COc1ccccc1Nc1ncnc2ccc(Br)cc12	i	i
CC(=Cc1ccccc1)C=C1SC(=S)N(C(CCC(=O)O)C(=O)O)C1=O (stereo not drawn)	i	i
CCC12CC3CC(C1)CC(NC(=O)SC)(C3)C2	i	i
O=C(CS(=O)(=O)Cc1ccccc1)Nc1nnc(-c2ccccc2Cl)o1	i	i
O=C(NCc1ccccn1)c1nc(-c2ccc(Cl)cc2)n2c1CCCCC2	i	54
Cc1ccc2c(Nc3ccc(F)cc3C)c(-c3nc(C)no3)cnc2n1	i	58
CC1(C)CC(=O)C2=C(C1)Nc1ccccc1N(C(=O)C(F)(F)F)C2c1ccc([N+](=O)[O-])cc1 (stereo not drawn)	i	i
O=c1c2cn[nH]c2nc(SCc2cccc([N+](=O)[O-])c2)n1-c1ccc(Cl)cc1	i	i
CN(C)CCNC(=O)C1CCN(c2nc3ccc(-c4ccncc4)nc3s2)CC1	i	i
Oc1ccc(C2Oc3ccccc3C3CC(c4cccs4)=NN32)cc1O (stereo not drawn)	i	i
O=C(NCC1CCN(c2cc(-c3ccccn3)[nH]n2)CC1)c1ccc2c(c1)OCO2	i	i
CCC(C)NC(=O)c1cnn2c(C)c(Cc3c(C)cc(C)cc3C)c(C)nc12 (stereo not drawn)	i	i
O=C(Nc1c2c(nn1-c1ccc([N+](=O)[O-])cc1)CS(=O)(=O)C2)c1cccs1	i	i
COc1ccc2c(c1)c(CN1CCC(C(=O)NCCN(C)Cc3ccccc3)CC1)cn2C	i	i
SMILES	Pf apPOL block	mHTT-CaM PPI inh
COCCN=C1Nc2ccccc2NC12CCCN(C(=O)c1ccccn1)C2 (stereo not drawn)	i	i
CC(C)(C)C1CCC(OCC(O)CN2CCC(CN3C(=O)c4cccc5cccc(c45)C3=O)CC2)CC1 (stereo not drawn)	i	100
Cc1ccc(CNC2CCN(c3ccc(C(=O)Nc4ccccc4)cn3)C2)cc1 (stereo not drawn)	i	i
Cc1ccc2[nH]cc(CCNC(=O)CC3CCN(C(=O)c4ccccc4Cl)CC3)c2c1	i	79
O=C(Nc1nc2c(s1)CN(CC(=O)N1CCCc3ccccc31)CC2)c1cnccn1	i	63
COc1ccc(C(=O)N2CCC(COc3ccc(C(=O)N4CCOCC4)cc3)CC2)cc1	i	i
Nc1ccc(-c2nc3ccc(-c4ccc5nc(-c6ccc(N)cc6)[nH]c5c4)cc3[nH]2)cc1	i	100
COc1ccccc1OCC1CN(C(=O)c2ccccc2Cl)CCO1 (stereo not drawn)	i	i
CC(=O)c1ccc2c(c1)C1C=CCC1C(c1ccccc1Cl)N2 (stereo not drawn)	i	i
Fc1cccc(CN2CCc3nc(Nc4ccc5c(c4)OCO5)ncc3C2)c1	i	i
Cn1nc(-c2nc(Cc3ccccc3)no2)c2c1CCN(C(=O)NC(C)(C)C)C2	i	i
COc1cc(/C=C2/C(=O)N(c3ccc(C)c(Cl)c3)N=C2C)ccc1O	i	52
C#CCOc1ccc(/C=C2\C(=O)ON=C2C)cc1OCC	i	51
COc1ccc(C=C2Oc3c(ccc4c3CN(Cc3cccnc3)CO4)C2=O)c(OC)c1	i	i
COc1ccc(CC(=O)Nc2sc(-c3ccccc3)cc2C(N)=O)cc1OC	i	83
COc1cccc(CN2CCc3c(cc(C(=O)N4CCN(C(C)C)CC4)n3C)C2)c1	i	i
Cc1ccc(Nc2nccc(C3CCCN(C(=O)C4CCC4)C3)n2)cc1 (stereo not drawn)	i	i
Cn1cccc1/C=C1\CN(Cc2ccccc2)C/C(=C\c2cccn2C)C1=O	i	99
CSc1nc2c(c(=O)[nH]1)C1(CCCCC1)Cc1ccccc1-2	i	i
COc1ccc([C@H]2C=C3CNS(=O)(=O)[C@H]3C[C@H]2OC(=O)c2ccc(C(F)(F)F)cc2)cc1	i	100
N#C/C(=C\c1c[nH]c2ccccc12)C(=O)Nc1cc([N+](=O)[O-])ccc1Cl	i	i
COc1ccc(C2CC(=O)C=C(Nc3ccccc3C)C2)cc1OC (stereo not drawn)	i	i
CN(C)c1ccc(O)o1	nt	i
CCCCN(C(=O)c1nc(C)n(C2CCN(S(C)(=O)=O)CC2)c1C)c1ccccc1	i	i
COc1ccc(NC(=O)CSc2nc3ccccc3o2)c([N+](=O)[O-])c1	i	i
SMILES	Pf apPOL block	mHTT-CaM PPI inh
COc1cccc(-n2c(SCC(=O)N3CCCC3)nc3n[nH]c(C)c3c2=N)c1	i	i
CCN1CCN(C(=O)c2ccc(-c3ccc4c(c3)CCN4C(C)=O)cc2)CC1	i	i
CCC(=O)NCCc1csc(C2CCCN(C(=O)c3ccncc3)C2)n1 (stereo not drawn)	i	i
COc1cccc2cc(C(=O)Nc3nnc(Cc4ccc(Cl)s4)o3)oc12	i	i
N#CC1=C(N)N(c2ccccc2)C2=C(C(=O)CCC2)C1c1cccs1 (stereo not drawn)	i	i
COC(=O)Nc1nc(CC(=O)NCc2ccccc2Cl)cs1	i	i
COc1ccc(Nc2nc(-c3sc(C)nc3C)cs2)cc1	i	52.0
CCOc1ccc(C2N(c3ccc(Cl)cc3)C(=O)C3CCCN32)cc1OC (stereo not drawn)	i	i
COc1cc2c(cc1OC)C(COc1ccccc1OC)N(C(=O)c1ccco1)CC2 (stereo not drawn)	i	i
CCOc1ccc(NC(=O)N2CCc3[nH]cnc3C2c2ccccn2)cc1 (stereo not drawn)	i	94
COc1ccccc1C(=O)N1CCCN(C2CCN(Cc3ccc(F)cc3)C2=O)CC1 (stereo not drawn)	i	i
O=C(Cc1cccc(F)c1)N1CCCC1c1nc(-c2cccc(Cl)c2)no1 (stereo not drawn)	i	i
O=C1NC(=O)/C(=C/c2ccccc2OCc2ccc([N+](=O)[O-])cc2)S1	i	i
O=C1N=C(N2CCCCC2)S/C1=C\c1cccs1	i	i
O=C1OC(c2ccccc2F)=N/C1=C/c1ccc(Cl)cc1Cl	i	i
Oc1oc(-c2ccccc2F)nc1C=Nc1cccc(F)c1	i	i
O=C(Nc1ccc2c(N3CCOCC3)ncnc2c1)c1cccc(Br)c1	i	54
COc1cc(C=C2CC3C4CCc5cc(O)ccc5C4CCC3(C)C2=O)ccc1OC(F)F (stereo not drawn)	i	i
COc1ccccc1C1CC(c2ccc(F)cc2)=NN1C(=O)CN1CCC(C)CC1 (stereo not drawn)	i	93
CCCC(=O)N1CCCC1c1nc2cc(-c3cccc(F)c3)ccc2o1 (stereo not drawn)	i	i
COCCN=C1Nc2ccccc2NC12CCCN(S(=O)(=O)c1ccc(OC)cc1)C2 (stereo not drawn)	i	i
CCc1ccc(-n2[nH]c3c(cnc4ccc(C(=O)N5CCCC5)cc43)c2=O)cc1	i	i
COc1ccc2c(c1)c1c3n2CCNC3CCC1 (stereo not drawn)	i	i
Cc1ccnc(N2CCC(C(=O)NCc3ccc(Cl)cc3)CC2)n1	i	i
CC(C)(C)CC(C)(C)c1ccc(OCC(O)CN2CCCC2)cc1 (stereo not drawn)	i	100.1
COc1ccc(C(=O)NCc2nc3ccccc3n2Cc2ccccc2F)cc1OC	i	58
c1ccc(N=c2scc(-c3ccccc3)n2CCN2CCOCC2)cc1	i	i
